# Measured values: PubChem BioAssay (Tox21)
# Values without a mark were called inactive. Inconclusive results are not listed. Entries that show only a call come without a potency. Calls of active or inactive are those of the source. Unless noted, the call rests on the fitted dose curve; in most records, active means well fitted curve in the direction sought with a large enough effect in the repeat runs; inconclusive means weak or mixed curves; inactive means no such curve, though single readings can be large; an effect the other way counts as inactive or inconclusive.
# What was measured:
# [1] = qHTS assay to identify small molecule agonists of the RXR signaling pathway - cell viability counter screen (AID 1159529); further: nearly all actives have a fitted effect of over 50% in size
# Procedure, shortened: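 Compounds dissolved in DMSO were pinned onto HEK 293T cells carrying a beta-lactamase reporter under RXR-alpha control and incubated 16 hr. Cytotoxicity was then quantified by CellTiter-Glo luminescence.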
# [2] = qHTS assay to identify small molecule antagonists of the retinoid acid receptor (RAR) signaling pathway - cell viability counter screen (AID 1159551); further: nearly all actives have a fitted effect of over 35% in size
# Procedure, shortened: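 C3RL4 RARE-luciferase line; cpds + retinol 1 uM final, 6 h, 37 C/5% CO2; CellTiter-Glo ATP luminescence, 30 min RT.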
# [3] = qHTS assay to identify small molecule antagonists of the retinoic acid receptor (RAR) signaling pathway (AID 1159552; further: nearly all actives have a fitted effect of over 50% in size)
# Procedure, shortened: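 Test chemicals and DMSO controls were pin-transferred onto C3RL4 cells a day after seeding; retinol (1 uM final) followed at once. Luminescent reporter output was quantified after 6 hr of co-incubation and 30 min with detection reagent.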
# [4] = qHTS assay to identify small molecule agonists of the retinoic acid receptor (RAR) signaling pathway (AID 1159553); further: potency means the concentration at half of the fitted maximal effect
# Procedure, shortened: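 RARE-luc C3RL4 cells; overnight attachment 37 C/5% CO2; compound (DMSO) 6 hr; luciferase reagent, 30 min RT; luminescence read-out.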
# [5] = qHTS assay to identify small molecule antagonists of the estrogen related receptor (ERR) signaling pathway from Tox21 library - cell viability counter screen (AID 1224834); further: nearly all actives have a fitted effect of over 30% in size
# Procedure, shortened: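 Multiplexed viability counter screen in ERR cells: 17.5 h compound exposure at 37 C, CellTiter-Fluor added, 30 min at 37 C/5% CO2, fluorescence read.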
# [6] = biological target: Luciferin 4-monooxygenase (Photinus pyralis) (UniProt P08659); experiment: qHTS assay to identify small molecule inhibitors of firefly luciferase (AID 1224835); further: nearly all actives have a fitted effect of over 25% in size; further: potency means the concentration at half of the fitted maximal effect
# Sequence of Luciferin 4-monooxygenase (Photinus pyralis) (P08659 whole entry, looked up): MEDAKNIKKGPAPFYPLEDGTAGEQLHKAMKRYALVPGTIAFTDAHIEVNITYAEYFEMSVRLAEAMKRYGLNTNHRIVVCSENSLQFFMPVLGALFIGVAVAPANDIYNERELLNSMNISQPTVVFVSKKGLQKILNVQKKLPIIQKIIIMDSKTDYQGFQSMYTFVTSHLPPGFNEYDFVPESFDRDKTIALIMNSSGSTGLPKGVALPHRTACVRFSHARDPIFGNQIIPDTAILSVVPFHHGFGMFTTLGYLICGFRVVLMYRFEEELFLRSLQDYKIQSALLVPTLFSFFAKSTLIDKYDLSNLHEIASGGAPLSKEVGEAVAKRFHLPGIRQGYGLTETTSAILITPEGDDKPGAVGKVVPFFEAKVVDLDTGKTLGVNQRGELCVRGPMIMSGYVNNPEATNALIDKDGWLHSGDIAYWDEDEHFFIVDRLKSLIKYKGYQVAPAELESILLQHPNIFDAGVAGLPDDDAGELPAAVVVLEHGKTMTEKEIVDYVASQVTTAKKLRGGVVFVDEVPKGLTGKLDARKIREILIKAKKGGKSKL
# Procedure, shortened: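 Inhibition of purified Photinus luciferase is measured by luminescence. Substrate levels (D-luciferin, ATP) sit at their KM values. Each compound is tested in a concentration series.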
# [7] = qHTS assay to identify small molecule agonists of the constitutive androstane receptor (CAR) signaling pathway - cell viability counter screen (AID 1224836); further: nearly all actives have a fitted effect of over 45% in size
# Procedure, shortened: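 23 h treatment, 37 C, 5% CO2. Cell line: HepG2 stably expressing hCAR with a CYP2B6-2.2kb construct. Co-treatment: PK11195, 0.75 uM final. Read-out: CellTiter-Fluor fluorescence intensity.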
# [8] = qHTS assay to identify small molecule antagonists of the constitutive androstane receptor (CAR) signaling pathway - cell viability counter screen (AID 1224837); further: nearly all actives have a fitted effect of over 45% in size
# Procedure, shortened: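 Read-out: CellTiter-Fluor fluorescence after 23 hr at 37 C/5% CO2. Cells: HepG2 double-stable for hCAR and CYP2B6-2.2kb. Compounds tested at 15 concentrations in the presence of CITCO, final concentration 50 nM.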
# [9] = qHTS assay to identify small molecule antagonists of the estrogen related receptor signaling pathway with the pleiotropic PPARgamma coactivator (PGC) from Tox21 10K library - cell viability counter screen (AID 1224840; active means well fitted cell-killing curve with a large enough effect in the repeat runs, not every such curve was filed as active; further: nearly all actives have a fitted effect of over 40% in size)
# Procedure, shortened: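 Fluorescence read-out of CellTiter-Fluor viability reagent, added after cells had been exposed to compound in DMSO for 17.5 h at 37 C; 30 min development at 37 C/5% CO2. Cells: PGC/ERR line, 2,000/well.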
# [10] = biological target: Thyrotropin receptor (Homo sapiens) (UniProt P16473); experiment: qHTS assay to identify small molecule agonists of the thyroid stimulating hormone receptor (TSHR) signaling pathway (AID 1224843; calls by dose curve; further: nearly all actives have a fitted effect of over 45% in size)
# Sequence of Thyrotropin receptor (Homo sapiens) (P16473 whole entry, looked up): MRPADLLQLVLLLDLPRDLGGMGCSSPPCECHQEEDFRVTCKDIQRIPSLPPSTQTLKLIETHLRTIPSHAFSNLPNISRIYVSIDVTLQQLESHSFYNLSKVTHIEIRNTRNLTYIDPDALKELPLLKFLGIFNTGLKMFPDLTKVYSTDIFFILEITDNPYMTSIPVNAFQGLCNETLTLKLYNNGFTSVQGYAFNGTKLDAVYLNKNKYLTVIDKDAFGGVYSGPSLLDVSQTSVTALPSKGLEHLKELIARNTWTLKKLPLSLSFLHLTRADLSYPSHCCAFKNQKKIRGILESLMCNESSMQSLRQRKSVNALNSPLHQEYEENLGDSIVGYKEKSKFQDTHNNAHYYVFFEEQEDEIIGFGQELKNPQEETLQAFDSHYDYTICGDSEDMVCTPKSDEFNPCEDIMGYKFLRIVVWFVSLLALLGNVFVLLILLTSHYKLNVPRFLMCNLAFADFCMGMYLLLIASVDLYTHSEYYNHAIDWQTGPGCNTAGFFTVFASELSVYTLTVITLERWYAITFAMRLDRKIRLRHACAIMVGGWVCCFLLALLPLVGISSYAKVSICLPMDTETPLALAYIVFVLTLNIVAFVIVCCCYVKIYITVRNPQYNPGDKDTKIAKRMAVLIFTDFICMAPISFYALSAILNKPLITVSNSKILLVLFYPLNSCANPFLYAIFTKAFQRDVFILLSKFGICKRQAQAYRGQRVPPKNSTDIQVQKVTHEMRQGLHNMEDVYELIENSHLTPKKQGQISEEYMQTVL
# Procedure, shortened: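 Agonist activity read as cAMP rise via d2/cryptate HTRF competition, 1 h room-temperature detection, in HEK293 cells expressing TSHR. Fifteen-point titrations, each run in triplicate, with a 30 min room-temperature incubation beforehand.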
# [11] = qHTS assay to identify small molecule agonists of the hypoxia (HIF-1) signaling pathway - cell viability counter screen (AID 1224844; calls by dose curve; further: nearly all actives have a fitted effect of over 50% in size)
# Procedure, shortened: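 CellTiter-Glo luminescence read-out, 30 min RT, taken in the same wells as the beta-lactamase HRE reporter assay; HRE-bla ME-180 cells, 0.5% dialyzed FBS, 17 hr compound treatment at 37C, 5% CO2.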
# [12] = qHTS assay to identify small molecule agonists of H2AX (AID 1224845; active means well fitted activation curve with a large enough effect in the signal ratio in the repeat runs, not every such curve was filed as active; the % refers to the signal ratio)
# Procedure, shortened: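 Phospho-H2AX Ser139 measured by HTRF (ex 320 nm; em 665 and 620 nm) after 24 hr antibody incubation. Compounds, 15 concentrations, 0.76% DMSO, were applied to CHO-K1 cells for 3hr at 37C before lysis.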
# [13] = qHTS assay to identify small molecule agonists of the hypoxia (HIF-1) signaling pathway (AID 1224846; active means well fitted activation curve with a large enough effect in the signal ratio in the repeat runs, not every such curve was filed as active; the % refers to the signal ratio)
# Procedure, shortened: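 Beta-lactamase FRET read-out (CCF4-AM substrate) from ME-180 cells carrying an HRE-driven bla reporter, after 17 hrs compound exposure at 37C/5% CO2. Cells were seeded at 2,000 per well in 0.5% dialyzed FBS medium and preincubated 5 hrs.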
# [14] = qHTS assay to identify small molecule agonists of H2AX - cell viability counter screen (AID 1224847; calls by dose curve; further: top concentration of the series differs between compounds; nearly all actives have a fitted effect of over 30% in size)
# Procedure, shortened: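 Compounds tested at 15 concentrations were incubated 3 hr at 37C with wild-type CHO-K1 cells; cellular ATP-based luminescence (CellTiter-Glo) indicated viability.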
# [15] = biological target: Nuclear receptor subfamily 1 group I member 3 (Homo sapiens) (UniProt Q14994); experiment: qHTS assay to identify small molecule antagonists of the constitutive androstane receptor (CAR) signaling pathway (AID 1224838);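 further: HepG2 cells stably expressing hCAR with CYP2B6 luciferase reporter stimulated by CITCO; nearly all actives have a fitted effect of over 40% in size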
# Sequence of Nuclear receptor subfamily 1 group I member 3 (Homo sapiens) (Q14994 whole entry, looked up): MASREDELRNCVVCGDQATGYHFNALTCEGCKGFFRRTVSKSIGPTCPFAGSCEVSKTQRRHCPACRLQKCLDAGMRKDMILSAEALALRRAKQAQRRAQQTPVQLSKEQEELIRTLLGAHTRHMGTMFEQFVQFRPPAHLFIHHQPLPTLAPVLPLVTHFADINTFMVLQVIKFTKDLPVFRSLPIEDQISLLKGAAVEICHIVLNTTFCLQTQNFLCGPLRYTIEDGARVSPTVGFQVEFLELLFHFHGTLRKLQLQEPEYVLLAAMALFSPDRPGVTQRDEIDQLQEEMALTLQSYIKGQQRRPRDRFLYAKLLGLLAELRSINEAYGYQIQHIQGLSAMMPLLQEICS
# Procedure, shortened: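 Read-out: ONE-Glo luciferase luminescence after 30 min at room temperature. HepG2-CYP2B6-hCAR double-stable cells, compounds in 15-point titration plus 50 nM CITCO final, 24 h at 37 C/5% CO2.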
# [16] = biological target: Nuclear receptor subfamily 1 group I member 3 (Homo sapiens) (UniProt Q14994); experiment: qHTS assay to identify small molecule agonists of the constitutive androstane receptor (CAR) signaling pathway (AID 1224839);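 further: HepG2 cells stably carrying human CAR and a CYP2B6 luciferase reporter; nearly all actives have a fitted effect of over 15% in size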
# Procedure, shortened: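 Compounds tested at 15 concentrations on HepG2 cells stably harbouring hCAR and CYP2B6-2.2kb reporter constructs, co-treated with PK11195 (0.75 uM final), 24 h at 37 C; luminescent reporter signal quantified.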
# [17] = qHTS assay to identify small molecule antagonists of the estrogen related receptor signaling pathway with the pleiotropic PPARgamma coactivator (PGC) from Tox21 10K library (AID 1224841; call rule not given here; further: actives are mostly falling curves and most rising ones were filed inactive; nearly all actives have a fitted effect of over 50% in size)
# Procedure, shortened: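 Luminescence read-out (One-Glo luciferase reagent, 30 min at room temperature) from PGC/ERR cells exposed to DMSO-dissolved test compounds for 18 h at 37 C; cells, 2,000 per well, had been preincubated 6 h before compound transfer.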
# [18] = qHTS assay to identify small molecule agonists of the estrogen related receptor signaling pathway with the pleiotropic PPARgamma coactivator (PGC) from Tox21 10K library (AID 1224842); further: nearly all actives have a fitted effect of over 15% in size
# Procedure, shortened: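 Luminescence from One-Glo (30 min, room temperature) measured after PGC/ERR cells had 18 h at 37 C with pinned compound (23 nL in DMSO). Cells had been seeded at 2,000 per well and pre-incubated 6 h.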
# [19] = qHTS assay to identify small molecule antagonists of the estrogen related receptor (ERR) signaling pathway from Tox21 library (AID 1224848); further: nearly all actives have a fitted effect of over 50% in size
# Procedure, shortened: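 Luciferase luminescence (ONE-Glo, 30 min room temperature) was the read-out. Cells of the NTP-supplied ERR line, 2,000 per well, were given 6 h at 37 C before compound addition in DMSO and 18 h exposure at 37 C.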
# [20] = qHTS assay to identify small molecule agonists of the estrogen related receptor (ERR) signaling pathway from Tox21 library (AID 1224849; calls by dose curve; further: nearly all actives have a fitted effect of over 15% in size); conditions: ERR reporter cell line, ONE-Glo luciferase, 18 h; at 92.4 µM (top of the series) unless noted
# Procedure, shortened: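 Luminescence readout (ONE-Glo, 30 min RT) after 18 h compound exposure at 37 C of NTP-supplied ERR reporter cells; cells were plated 6 h before compound addition by pin tool.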
smiles,measurement,setting,value
C=CC(C)(CCC=C(C)C)OC(=O)C(C)C (stereo unspecified),Potency,[1],inactive
same,outcome,[2],inactive
same,outcome,[3],inactive
same,Potency,[4],inactive
same,outcome,[5],inactive
same,Potency,[6],inactive
same,outcome,[7],inactive
same,outcome,[8],inactive
same,outcome,[9],inactive
same,Potency,[10],inactive
same,outcome,[11],inactive
same,outcome,[12],inactive
same,outcome,[13],inactive
same,outcome,[14],inactive
Cc1ccc(OC(=O)CC(C)C)cc1,Potency,[1],inactive
same,outcome,[2],inactive
same,outcome,[3],inactive
same,Potency,[4],inactive
same,outcome,[5],inactive
same,Potency,[6],35.6 µM (active)
same,outcome,[7],inactive
same,outcome,[15],inactive
same,Potency,[16],inactive
same,outcome,[9],inactive
same,Potency,[17],inactive
same,Potency,[18],inactive
same,Potency,[10],inactive
same,outcome,[11],inactive
same,outcome,[12],inactive
same,outcome,[13],inactive
same,outcome,[14],inactive
same,outcome,[19],inactive
same,"activity change, positive = activation",[20],-0.118%
CC/C=C\CCOC(=O)c1ccccc1,Potency,[1],inactive
same,outcome,[2],inactive
same,outcome,[3],inactive
same,Potency,[4],68.6 µM (active)
same,outcome,[5],inactive
same,Potency,[6],7.1 µM (active)
same,outcome,[7],inactive
same,outcome,[15],inactive
same,Potency,[16],inactive
same,outcome,[9],inactive
same,Potency,[17],inactive
same,Potency,[18],inactive
same,Potency,[10],inactive
same,outcome,[11],inactive
same,outcome,[13],inactive
same,outcome,[14],inactive
same,outcome,[19],inactive
same,"activity change, positive = activation",[20],5.28%
COC(=O)/C=C(\C)CCC=C(C)C,Potency,[1],inactive
same,outcome,[2],inactive
same,outcome,[3],inactive
same,Potency,[4],inactive
same,outcome,[5],inactive
same,Potency,[6],inactive
same,outcome,[7],inactive
same,outcome,[8],inactive
same,outcome,[9],inactive
same,Potency,[17],inactive
same,Potency,[10],inactive
same,outcome,[11],inactive
same,outcome,[12],inactive
same,outcome,[13],inactive
same,outcome,[19],inactive
same,"activity change, positive = activation",[20],1.22%
CC(O)C(CO)C(C)O (stereo unspecified),Potency,[1],inactive
same,outcome,[2],inactive
same,outcome,[3],inactive
same,Potency,[4],inactive
same,outcome,[5],inactive
same,Potency,[6],inactive
same,outcome,[7],inactive
same,outcome,[8],inactive
same,outcome,[9],inactive
same,Potency,[10],inactive
same,outcome,[11],inactive
same,outcome,[12],inactive
same,outcome,[13],inactive
same,outcome,[14],inactive
CCOC(=O)[C@H](CCc1ccccc1)N[C@H]1CS[C@H](c2cccs2)CN(CC(=O)O)C1=O,Potency,[1],inactive
same,outcome,[2],inactive
same,outcome,[3],inactive
same,Potency,[4],inactive
same,outcome,[5],inactive
same,Potency,[6],inactive
same,outcome,[7],inactive
same,outcome,[8],inactive
same,outcome,[9],inactive
same,Potency,[10],inactive
same,outcome,[11],inactive
same,outcome,[12],inactive
same,outcome,[13],inactive
same,outcome,[14],inactive
N#Cc1cc(NC(=O)C(=O)O)c(Cl)c(NC(=O)C(=O)O)c1,Potency,[1],inactive
same,outcome,[2],inactive
same,outcome,[3],inactive
same,Potency,[4],inactive
same,outcome,[5],inactive
same,Potency,[6],inactive
same,outcome,[7],inactive
same,outcome,[8],inactive
same,outcome,[9],inactive
same,Potency,[10],inactive
same,outcome,[11],inactive
same,outcome,[12],inactive
same,outcome,[13],inactive
same,outcome,[14],inactive
CCCCS,Potency,[1],inactive
same,outcome,[2],inactive
same,outcome,[3],inactive
same,outcome,[5],inactive
same,Potency,[6],inactive
same,outcome,[7],inactive
same,outcome,[8],inactive
same,outcome,[15],inactive
same,Potency,[16],inactive
same,outcome,[9],inactive
same,Potency,[10],inactive
same,outcome,[11],inactive
same,outcome,[12],inactive
same,outcome,[13],inactive
same,outcome,[14],inactive
CCCCCCCCCCCCCCCC(=O)OC,"activity change, negative = cytotoxicity",[1],-3.67% [at 15.8 µM]
same,"activity change, negative = cytotoxicity",[2],3.42% [at 19 µM]
same,"activity, negative = inhibition",[3],-7.57% [at 19 µM]
same,"viability change, negative = cytotoxic",[5],2.97% [at 19 µM]
same,"activity change, negative = inhibition",[6],0.26% [at 23.6 µM]
same,"viability change, negative = cytotoxic",[7],-0.61% [at 19 µM]
same,"activity change, negative = cytotoxicity",[8],-4.04% [at 19 µM]
same,"activity, negative = inhibition",[15],-5.63% [at 19 µM]
same,activation,[16],-1.6% [at 19 µM]
same,"viability change, negative = cytotoxic",[9],5.32% [at 19 µM]
same,activation,[10],-0.158% [at 19 µM]
same,"activity change, negative = cytotoxicity",[11],9.89% [at 15.8 µM]
same,activation (H2AX phosphorylation),[12],4.71% [at 31.6 µM]
same,"activity change, negative = cytotoxicity",[14],-4.52% [at 31.6 µM]
Cc1cc(O)c(Cl)cc1C,Potency,[1],inactive
same,outcome,[2],inactive
same,outcome,[3],inactive
same,outcome,[5],inactive
same,Potency,[6],inactive
same,outcome,[7],inactive
same,outcome,[8],inactive
same,outcome,[15],inactive
same,Potency,[16],inactive
same,outcome,[9],inactive
same,Potency,[10],inactive
same,outcome,[11],inactive
same,outcome,[12],inactive
C=COCCCCO,Potency,[1],inactive
same,outcome,[2],inactive
same,outcome,[3],inactive
same,Potency,[4],inactive
same,outcome,[5],inactive
same,Potency,[6],inactive
same,outcome,[7],inactive
same,outcome,[9],inactive
same,Potency,[17],inactive
same,Potency,[10],inactive
same,outcome,[11],inactive
same,outcome,[12],inactive
same,outcome,[14],inactive
same,"activity change, positive = activation",[20],-29.3%
COc1ccc(Cl)cc1C,Potency,[1],inactive
same,outcome,[2],inactive
same,outcome,[3],inactive
same,Potency,[4],inactive
same,outcome,[5],inactive
same,Potency,[6],inactive
same,outcome,[7],inactive
same,outcome,[9],inactive
same,Potency,[17],inactive
same,Potency,[18],inactive
same,outcome,[11],inactive
same,outcome,[12],inactive
same,outcome,[13],inactive
same,outcome,[14],inactive
same,outcome,[19],inactive
same,"activity change, positive = activation",[20],7.2%
